The supplement of paper PMC4206461

What follows are molecules tested on Pseudomonas aeruginosa PA14 dppBCDF deletion mutant (assay: respiration area under curve with compound as sole nitrogen source, 24 h (OmniLog AUC (arbitrary units)); higher = more respiration / better utilisation as nitrogen source, active = 2000 or more). Conditions: plate: PM8.
Protocol: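 Biolog Phenotype MicroArray plates PM6-PM8: each di/tripeptide is the sole nitrogen source. Tetrazolium reduction was read in the OmniLog every 15 min for 24 h at 37°C and summarised as area under the respiration curve (arbitrary units). Values below 2000 count as no respiration. Strain is the dipeptide ABC transporter deletion mutant.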
With `N[C@@H](Cc1ccc(O)cc1)C(=O)NCC(=O)NCC(=O)O` the “respiration area under curve” value was 4900 (active).
